In general, AC50 refers to the midpoint of the concentration-response curve, whichever way the signal moves.

In PubChem BioAssay (EPA / NIEHS) one finds outcome and AC50 data, which are given here for 4 molecules.

Active and inactive are the calls of the source. The calls were made as follows: active = hit-call score of the fitted dose curve at least 0.9, where 1 is the maximum; inactive = score below 0.9.

Read-out in assay [1]: Epidermal growth factor receptor (EGFR), EGFR (gene 1956)
The experiment in a line: BSK_hDFCGF_EGFR: BioMAP Diversity Plus: hDFCGF Assay for Epidermal growth factor receptor (EGFR) Biomarker Activity (AID 2283057). Conditions: primary human foreskin fibroblasts; actives raise or lower the signal. In a few lines:
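EGFR levels by ELISA in human dermal fibroblast cultures, 24 h post-treatment, fitted bidirectionally versus DMSO. Parallel wells stained with sulforhodamine B to detect overt cytotoxicity.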

Read-out in assay [2]: Interleukin-8 (IL8), CXCL8 (gene 3576)
Nature of the assay: BSK_hDFCGF_IL8: BioMAP Diversity Plus: hDFCGF Assay for Interleukin-8 (IL8) Biomarker Activity (AID 2283058). The conditions noted are these: primary human foreskin fibroblasts; actives raise or lower the signal. In a few lines: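 Fibroblast monolayers (human foreskin, hDFCGF) received test chemical for 24 h before ELISA detection of IL-8; either increases or decreases relative to DMSO count as activity.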

Assay [3] is described as follows: BSK_hDFCGF_Proliferation: Cell Proliferation Assessment in the BioMAP Diversity Plus: hDFCGF Assay (AID 2283059).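 Also: curves fitted for both rise and fall of signal versus DMSO baseline.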 Conditions: primary human foreskin fibroblasts. Put shortly: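 Steps: dose primary human dermal fibroblasts (foreskin); […] fix in 10% TCA; stain with 0.1% SRB; read 560 nm; fit gain or loss of signal against DMSO.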
Read-out in assay [4]: Macrophage colony-stimulating factor (MCSF), CSF1 (gene 1435)
The experiment in a line: BSK_hDFCGF_MCSF: BioMAP Diversity Plus: hDFCGF Assay for Macrophage colony-stimulating factor (MCSF) Biomarker Activity (AID 2283060). Conditions: primary human foreskin fibroblasts; actives raise or lower the signal. Put shortly: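 fibroblasts (human foreskin, primary), 24 h post-dose; M-CSF by ELISA; bidirectional fit, DMSO = baseline.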

Read-out in assay [5]: TIMP metallopeptidase inhibitor 1 (TIMP1), TIMP1 (gene 7076)
The experiment in a line: BSK_hDFCGF_TIMP1: BioMAP Diversity Plus: hDFCGF Assay for TIMP metallopeptidase inhibitor 1 (TIMP1) Biomarker Activity (AID 2283062). Conditions: primary human foreskin fibroblasts; actives raise or lower the signal. Put shortly: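 Bidirectional curve fitting against DMSO baseline yielded this endpoint, based on ELISA detection of TIMP-1 in primary human foreskin fibroblasts exposed to compound for 24 h.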

Read-out in assay [6]: Monokine induced gamma interferon (MIG), CXCL9 (gene 4283)
The experiment in a line: BSK_hDFCGF_MIG: BioMAP Diversity Plus: hDFCGF Assay for Monokine induced gamma interferon (MIG) Biomarker Activity (AID 2283063). The conditions noted are these: primary human foreskin fibroblasts; actives raise or lower the signal. Put shortly:
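Endpoint derived by bidirectional fitting relative to DMSO; MIG quantified via ELISA in primary human foreskin fibroblasts harvested 24 h after dosing.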

Read-out in assay [7]: Matrix Metallopeptidase 1 (MMP1), MMP1 (gene 4312)
Nature of the assay: BSK_hDFCGF_MMP1: BioMAP Diversity Plus: hDFCGF Assay for Matrix Metallopeptidase 1 (MMP1) Biomarker Activity (AID 2283064). The conditions noted are these: primary human foreskin fibroblasts; actives raise or lower the signal. Put shortly:
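MMP1 levels quantified by ELISA 24 h after dosing human dermal fibroblast cultures, with parallel SRB total-protein staining for overt cytotoxicity. Data fitted in both directions against DMSO baseline.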

Read-out in assay [8]: Plasminogen activator inhibitor-1 (PAI1), SERPINE1 (gene 5054)
Nature of the assay: BSK_hDFCGF_PAI1: BioMAP Diversity Plus: hDFCGF Assay for Plasminogen activator inhibitor-1 (PAI1) Biomarker Activity (AID 2283066). The conditions noted are these: primary human foreskin fibroblasts; actives raise or lower the signal. In a few lines: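 PAI-1 levels in human dermal foreskin fibroblasts were quantified by ELISA 24 h after dosing, with gain or loss analysed against DMSO. Overt cytotoxicity was checked by sulforhodamine B total-protein staining in parallel cultures.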

Read-out in assay [9]: Intercellular Adhesion Molecule 1 (ICAM1), ICAM1 (gene 3383)
Nature of the assay: BSK_KF3CT_ICAM1: BioMAP Diversity Plus: KF3CT Assay for Intercellular Adhesion Molecule 1 (ICAM1) Biomarker Activity (AID 2283067). The conditions noted are these: primary human keratinocytes with fibroblasts; actives raise or lower the signal. In a few lines: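 Bidirectional curve fitting against a DMSO baseline was applied to ICAM-1 ELISA signal from primary human skin co-cultures harvested 24 h after treatment, with SRB staining of parallel wells for overt cytotoxicity.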

Read-out in assay [10]: Interferon-gamma inducible Protein 10 (IP10), CXCL10 (gene 3627)
The experiment in a line: BSK_KF3CT_IP10: BioMAP Diversity Plus: KF3CT Assay for Interferon-gamma inducible Protein 10 (IP10) Biomarker Activity (AID 2283068). The conditions noted are these: primary human keratinocytes with fibroblasts; actives raise or lower the signal. In a few lines:
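KF3CT co-culture (keratinocytes + foreskin fibroblasts), 24 h compound, IP-10 by ELISA; bidirectional fit vs DMSO baseline.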

Assay [11] is described as follows: BSK_KF3CT_SRB: Viability Assessment in the BioMAP Diversity Plus: KF3CT Assay (AID 2283069).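 Also: read 24 h after compound addition.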 Conditions: primary human keratinocytes with fibroblasts. In a few lines: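 Cytotoxicity was gauged by SRB staining (0.1% SRB, 10% TCA fixation, 560 nm) of parallel cultures at 24 h. The cells were primary human skin keratinocytes co-cultured with fibroblasts, and activity was fitted in both directions against DMSO.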

Read-out in assay [12]: Interleukin-1 alpha (IL1a), IL1A (gene 3552)
The experiment in a line: BSK_KF3CT_IL1a: BioMAP Diversity Plus: KF3CT Assay for Interleukin-1 alpha (IL1a) Biomarker Activity (AID 2283070). The conditions noted are these: primary human keratinocytes with fibroblasts; actives raise or lower the signal. In a few lines:
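IL-1a was detected by ELISA 24 h after chemical treatment of a co-culture of human skin keratinocytes and foreskin fibroblasts. Gain or loss of signal was fitted against the DMSO baseline.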

Read-out in assay [13]: TIMP metallopeptidase inhibitor 2 (TIMP2), TIMP2 (gene 7077)
The experiment in a line: BSK_KF3CT_TIMP2: BioMAP Diversity Plus: KF3CT Assay for TIMP metallopeptidase inhibitor 2 (TIMP2) Biomarker Activity (AID 2283071). The conditions noted are these: primary human keratinocytes with fibroblasts; actives raise or lower the signal. Put shortly:
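TIMP-2 measured by ELISA at 24 h in human keratinocyte/fibroblast primary co-cultures exposed to chemicals. Both increases and decreases were fitted against DMSO. Parallel cultures were stained with SRB for total protein as an overt-cytotoxicity check.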

Read-out in assay [14]: Transforming growth factor beta 1 (TGFb1), TGFB1 (gene 7040)
Nature of the assay: BSK_KF3CT_TGFb1: BioMAP Diversity Plus: KF3CT Assay for Transforming growth factor beta 1 (TGFb1) Biomarker Activity (AID 2283072). The conditions noted are these: primary human keratinocytes with fibroblasts; actives raise or lower the signal. In a few lines: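 ELISA quantifies TGF-b1 at 24 h post-dose in a primary human skin co-culture of keratinocytes and fibroblasts, with gain or loss judged against DMSO. Parallel SRB total-protein staining flags overt cytotoxicity.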

Read-out in assay [15]: C-C motif chemokine 2 (Homo sapiens) (UniProt P13500)
Nature of the assay: BSK_KF3CT_MCP1: BioMAP Diversity Plus: KF3CT Assay for Monocyte Chemoattractant Protein 1 (MCP1/CCL2) Biomarker Activity (AID 2283073). Conditions: primary human keratinocytes with fibroblasts; actives raise or lower the signal. Put shortly: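 Biomarker MCP-1 is measured by ELISA in primary human keratinocytes co-cultured with foreskin fibroblasts, 24 h after chemical treatment; DMSO serves as the negative control and activity baseline.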

Read-out in assay [16]: Matrix Metallopeptidase 9 (MMP9), MMP9 (gene 4318)
Nature of the assay: BSK_KF3CT_MMP9: BioMAP Diversity Plus: KF3CT Assay for Matrix Metallopeptidase 9 (MMP9) Biomarker Activity (AID 2283074). The conditions noted are these: primary human keratinocytes with fibroblasts; actives raise or lower the signal. In a few lines:
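MMP-9 quantified by ELISA after 24 h chemical treatment of primary human skin keratinocyte/fibroblast co-cultures; gain or loss fitted against DMSO, with parallel SRB staining (0.1% SRB, 560 nm) for overt cytotoxicity.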

Read-out in assay [17]: urokinase plasminogen activator (uPA), PLAU (gene 5328)
The experiment in a line: BSK_KF3CT_uPA: BioMAP Diversity Plus: KF3CT Assay for urokinase plasminogen activator (uPA) Biomarker Activity (AID 2283075). The conditions noted are these: primary human keratinocytes with fibroblasts; actives raise or lower the signal. Put shortly: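 ELISA read-out of uPA 24 h after dosing human skin keratinocytes co-cultured with foreskin fibroblasts. Signal change fitted both ways relative to DMSO; sulforhodamine B on parallel cultures marks overt cytotoxicity.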

Read-out in the next assay: CD40, CD40 (gene 958)
The experiment in a line: BSK_LPS_CD40: BioMAP Diversity Plus: LPS Assay for CD40 Biomarker Activity (AID 2283076). The conditions noted are these: primary human HUVEC with PBMC; actives raise or lower the signal. Put shortly:
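Using a multiplexed primary human co-culture (umbilical vein endothelium plus PBMC), CD40 was read by ELISA 24 h after dosing, with cytotoxicity tracked by sulforhodamine B staining of parallel cultures and activity fitted bidirectionally versus DMSO.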

Read-out in assay [18]: Vascular cell adhesion molecule 1 (VCAM1), VCAM1 (gene 7412)
Nature of the assay: BSK_hDFCGF_VCAM1: BioMAP Diversity Plus: hDFCGF Assay for Vascular cell adhesion molecule 1 (VCAM1) Biomarker Activity (AID 2283065). Conditions: primary human foreskin fibroblasts; actives raise or lower the signal. In a few lines: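 Measured after 24 h chemical treatment of primary human skin fibroblasts, VCAM-1 was detected by ELISA and concentration-response analysed in both directions versus DMSO vehicle.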

The nature of assay [19]: BSK_hDFCGF_SRB: Viability Assessment in the BioMAP Diversity Plus: hDFCGF Assay (AID 2283061).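 Also: cells exposed to compound for 24 h before the read.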 The conditions noted are these: primary human foreskin fibroblasts. In a few lines: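 SRB-based viability read on primary human skin fibroblasts at 24 h: TCA fixation, 0.1% dye, 560 nm. Gain or loss of signal is fitted against the DMSO negative control.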

Consider `Nc1nc(Cl)nc2c1ncn2[C@H]1C[C@H](O)[C@@H](CO)O1`, for which the result in assay [1], in assay [2], in assay [5], in [6], in assay [7] and in [9] was inactive. Also, the outcome in assay [10], in assay [11], in assay [12], in assay [13], in assay [14] and in assay [15] was inactive. In addition, the result in assay [16] and in assay [17] was inactive. For the same molecule, the AC50 was 147 nM (active) in assay [3]; 1010 nM (active) in assay [4]; 10200 nM (active) in assay [8]; 2290 nM (active) with CD40, CD40 (gene 958).
With `CCCCOC(=O)CCCCC(=O)OCCCC`, the outcome in assay [1], in [2], in assay [3], in assay [4], in assay [5] and in assay [6] was inactive. The result in [7], in assay [18], in [8], in [9], in assay [10] and in assay [11] was inactive. Further, the outcome is “inactive” in assay [12]; “inactive” in [14]; “inactive” in assay [15]; “inactive” in assay [16]; “inactive” in [17]; “inactive” with CD40, CD40 (gene 958).
With `COc1ccc(OC(F)(F)F)cc1CN[C@H]1CCCN[C@H]1c1ccccc1`, the outcome in assay [1], in assay [2], in assay [4], in assay [19], in assay [5] and in assay [6] was inactive. For the same molecule, the result in assay [7], in [8], in [9], in [10], in assay [11] and in [12] was inactive. Moreover, the result in assay [14], in assay [15], in assay [16] and in [17] was inactive. Further, the AC50 in the assay with CD40, CD40 (gene 958) was 26600 nM (active).
Regarding `CC(=O)OC1CC(C)OC(C)O1` (stereo unspecified), the outcome in assay [1], in assay [2], in [3], in assay [4], in assay [5] and in [6] was inactive. Also, the outcome in assay [7], in [18], in [9], in [10], in assay [11] and in assay [12] was inactive. The outcome was “inactive” in assay [14]; “inactive” in [15]; “inactive” in [16]; “inactive” in assay [17]; “inactive” in the assay with CD40, CD40 (gene 958). For the same molecule, the half-maximal activity concentration (AC50) in [8] was 523 nM (active).
